# Pf growth 48h = P. falciparum growth inhibition at 48 hours (one generation) | Potency, µM (series often up to 28.7 µM), inactives show at the highest dose activity change, negative = inhibition, hits mostly inhibitors | 310,000 tested, 5.9% active | P. falciparum luciferase growth in erythrocytes, 48 h; note: potency is the fitted concentration of half-maximal effect; % is set by controls: 0 for no effect and ±100 for the full control effect
#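 Erythrocytes infected with P. falciparum carrying an integrated firefly luciferase reporter (2% hematocrit, 0.1% parasitemia final) were exposed to compounds in RPMI 1640 with 0.5% Albumax at 37 C, 5% CO2. Growth inhibition was scored as reduced luminescence.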
# CHX counter = counter-screen for Shiga toxin inhibitors: cycloheximide protein synthesis inhibition | cell reporter, cycloheximide protein synthesis inhibition counterscreen | max response, % | 300,000 tested, 12% active; in the data active = max response mostly above about 13%, no sharp cut-off; inactive = mostly below about 14%; note: read at 38.3 µM for the half of the compounds with a filed dose; 0% is about no effect
# Shiga toxin inh = blocks Shiga toxin action in Vero cells | Vero cells, Shiga toxin protein synthesis inhibition reporter | inhibition, % at 38.7 µM | 290,000 tested, 9.2% active; in the data active = inhibition mostly above about 28%, no sharp cut-off; inactive = mostly below about 43%; note: 0% is about no effect
# NS1 inh = inhibitors of influenza NS1 protein function. 270,000 tested, 0.4% active. AID 2326. Potency, µM (series often up to 46.1 µM), for the others: at the top dose activity, positive = more growth; calls by dose curve; note: potency is the fitted concentration of half-maximal effect; actives are rising curves; nearly all actives have a fitted effect of over 50% in size
#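 OD600 was taken as the measure of yeast growth restored by compound in an NS1-expressing S. cerevisiae strain. Cells had been washed out of glucose medium and diluted 1:100 into galactose -URA medium, pH 6.0.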
# Pf growth 96h = P. falciparum growth inhibition at 96 hour, primary screen for plastid delayed-death inhibitors | P. falciparum luciferase reporter growth, 96 h | Potency, µM (doses to about 28.7 µM), for the others: at the top dose activity change, negative = inhibition, most hits filed as inhibitors | 320,000 tested, 6.9% active | AID 504834; note: potency is the fitted concentration of half-maximal effect; % is set by controls: 0 for no effect and ±100 for the full control effect
#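 Two parasite generations (96 h, 37 C, 5% CO2) of compound exposure in infected erythrocytes (0.05% parasitemia, 2% hematocrit). Luciferase-reporter P. falciparum; decreased luminescence indicates inhibited growth, aimed at apicoplast-acting delayed death.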
# Numbers without * were called inactive; ? = inconclusive; / = no result given; [ ] = dose if it differs, or a comment. In the library only some 21% were active in any assay of this set; here they are far more common. Unless noted, calls come from the whole dose curve; as a rule, active = well fitted inhibition curve with a large enough effect; inconclusive = small, poorly fitted or top-dose-only effect, or another doubt; inactive = no such curve, though single readings can be large or run the other way.
SMILES,Pf growth 48h,CHX counter,Shiga toxin inh,NS1 inh,Pf growth 96h
Cn1cc(Cl)c(C(=O)Nc2nc3ccc(Cl)cc3s2)n1,106%,57*,71*,-21%,69%
CCOc1ccc(CCNC(=O)c2cc(C)on2)cc1OCC,10µM*,9,-14,-1%,?
Cc1ccc(C(=O)Nc2ccccc2C(=O)NCc2cccnc2)cc1,?,-7,-22,4%,10µM*
COc1ccc(NC(=O)C2(S(=O)(=O)c3ccc(C)cc3)CC2)cc1,25%,-2,-8,21%,12%
COc1ccc(N2CCN(C(=O)CCc3nnc4ccc(N5CCOCC5)nn34)CC2)cc1,11%,7,0,-3%,?
O=C(Nc1ccccc1)c1ccc(NCC2CCCO2)c([N+](=O)[O-])c1 (stereo unspecified),42%,68*,100*,-5%,?
CC(C)(C)C(=O)N(Cc1nc2ccccc2c(=O)[nH]1)Cc1cccs1,-16%,-6,-13,11%,12µM*
Cc1ccccc1OCCNC(=O)/C=C/c1ccc([N+](=O)[O-])cc1,20%,-1,12,0%,35%
Cc1cccc(C(=O)Oc2ccc(/C=N/NC(=O)c3ccc(O)cc3)cc2)c1,?,25*,29,-12%,16%
CCn1c(=NC(=O)CS(=O)(=O)c2ccc(F)cc2)sc2cccc(OC)c21,12µM*,/,/,/,?
CN1CCC(OC(=O)c2cc3cc(Br)ccc3oc2=O)CC1,?,-2,1,11%,5%
Cc1ccc(Nc2nc(-c3sc(N)nc3C)cs2)cc1,28%,40*,46*,5%,-12%
O=C(O)c1ccc(-c2nnc(-c3cccc(Br)c3)o2)cc1,114%,20*,35*,-3%,30%
Cn1c(N2CCCCC2)nc2c1c(=O)n(Cc1cccc(Br)c1)c(=O)n2C,6%,-3,-14,-34%,/
C=CCn1c(C)cc(C(=O)COC(=O)/C=C/c2cccc(OC)c2)c1C,-5%,27*,4,/,3%
CCOc1ccccc1CNc1ccc(O)cc1,?,7,23,13%,?
CCNC(=O)N1CCCC(C(=O)c2ccc(C(F)(F)F)cc2)C1 (stereo unspecified),?,3,11,-8%,?
Clc1ccc(SCCn2ccnc2)cc1,-17%,-2,10,-10%,13µM*
Cc1cc(NC(=O)CS(=O)(=O)c2cn(Cc3cccc(F)c3)c3ccccc23)no1,/,-2,-11,-29%,?
COc1ccc(C(=O)Nc2ccc3ccccc3c2)cc1OC,116%,43*,68*,-15%,61%
CCC1(CC)NC(=O)N(CC(=O)N2N=C(c3ccc(Cl)cc3)CC2c2ccco2)C1=O (stereo unspecified),?,-2,-6,/,?
CCNC(=O)COc1ccc(-c2ccccc2)cc1,109%,47*,60*,7%,/
COc1cccc(-c2nnc(SCC(=O)N3CCCc4ccccc43)o2)c1,-27%,10,19*,-9%,17%
COCc1cnc(C)nc1N,14%,8,2,/,10%
CCCc1cc(N2CCCC(C(=O)NCC)C2)n2ncnc2n1 (stereo unspecified),24%,0,-19,4%,/
SMILES,Pf growth 48h,CHX counter,Shiga toxin inh,NS1 inh,Pf growth 96h
CS(=O)(=O)N1CCC(C(=O)Nc2cccc(Br)c2)CC1,0%,1,-10,-12%,?
CCOC(=O)c1ccccc1NC(=O)COc1coc(CN2CCc3ccccc32)cc1=O,?,/,/,/,12µM*
O=C(c1ccc(OCCCc2cnc[nH]2)cc1)C1CC1,/,35*,80*,/,/
CCC/C=N/NC(=O)c1[nH]c2c([N+](=O)[O-])cccc2c1C,?,-5,-7,?,?
CC(C)NC(=O)NC(=O)COC(=O)c1ccc(F)cc1F,-1%,-1,-4,-5%,42%
Clc1ccc(OCc2cn3ccccc3n2)c2ncccc12,127%,37*,90*,-6%,-28%
Cc1ccc(S(=O)(=O)c2c(C)cc(C)nc2N2CCCC2)cc1,-18%,1,-15,-8%,-11%
O=C1C(Cc2ccccc2)SC(=Nc2ccccc2)N1c1ccccc1 (stereo unspecified),13µM*,2,-7,12%,4%
OC(Cn1nnc2ccccc21)Cn1c(C(F)(F)F)nc2ccccc21 (stereo unspecified),27%,-4,-6,3%,?
CC(C)Nc1nc(NC(C)C)nc(N(C)N)n1,/,8,-9,8%,3.7µM*

# Compound activity as filed in PubChem BioAssay.
